# Shown are actives, neighbours in structure and some others; about 3.8% of the full set was active somewhere.
# TGFb SMAD3 inh: qHTS for Inhibitors of TGF-b | HepG2 CAGA-GFP TGF-b/SMAD3 reporter, GFP fluorescence, 18 h; TGF-beta stimulated, 500 pg/mL final | Potency, µM (series often up to 46.1 µM), most hits filed as inhibitors | 410,000 tested, 1.2% active; note: nearly all actives have a fitted effect of over 65% in size
#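 Cell-based qHTS in HEPG2 carrying a CAGA-GFP Smad reporter; compounds added before 500 pg/mL final TGF-beta, 18 h incubation at 37 degrees C, GFP fluorescence quantified per cell by imaging cytometry.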
# ATXN2 expr inh: Primary qHTS for Inhibitors of ATXN expression; Potency, µM (series often up to 57 µM), hits mostly inhibitors; 360,000 tested, 0.72% active; HEK-293 ATXN2-luciferase reporter, luminescence, 24 h; note: nearly all actives have a fitted effect of over 55% in size
#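 ATXN2-luciferase reporter cells (luciferase flanked by upstream and downstream ATXN2 gene portions) were treated 24 h at 37 °C with compounds at up to 57 uM. SteadyGlo luminescence gave expression; GF-AFC fluorescence gave viability.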
# ATXN viability: Viability Counterscreen for Primary qHTS for Inhibitors of ATXN expression | 400,000 tested, 0.49% active | S2 cells (HEK-293 line with an ATXN2-luciferase reporter) viability, CellTiter-Fluor protease fluorescence, 24 h | Potency, µM (series often up to 56.7 µM), usual class: cytotoxic | AID 651635, 2014; note: nearly all actives have a fitted effect of over 40% in size
# Nrf2 inh: Nrf2 qHTS screen for inhibitors | A549 ARE-Fluc reporter, luciferase luminescence, 18-24 h | 360,000 tested, 2.1% active | Potency, µM (top dose mostly 46 µM), hits mostly inhibitors; note: nearly all actives have a fitted effect of over 60% in size
#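 A549 ARE_Fluc cells (5000/well, 5% FBS OPTI-MEM) pre-incubated 2 h, then treated with compounds 18-24 h at 37C/5% CO2 in concentration-response. CellTiter-Fluor viability read first; BugLite luciferase luminescence after 15 min at room temperature gives Nrf2 activity.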
# HepG2 tox-1: qHTS for Inhibitors of TGF-b: Cytotox Counterscreen | HepG2 CAGA-GFP viability, ATP luminescence, 18 h | AID 588856, 2011 | Potency, µM (doses to about 46.1 µM), actives largely listed as cytotoxic | 410,000 tested, 0.76% active
#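 CellTiter-Glo luminescence gave cytotoxicity after 18 hours at 37 degrees C. The cells were HepG2 CAGA-GFP in 1% FBS DMEM, stimulated with 500 pg/mL TGF-beta after compound addition. %Activity was normalised to no-cell wells (complete cell-killing) and DMSO (no toxicity), and curves were fitted and classified.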
# A549 tox: Nrf2 qHTS screen for inhibitors: counterscreen for cytotoxicity | Potency, µM (series often up to 46 µM), actives largely listed as inhibitors | AID 504648, 2011 | 390,000 tested, 0.16% active | A549 ARE-Fluc cells, CellTiter-Fluor viability, 18-24 h
#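 A549 ARE_Fluc cells in 5% FBS OPTI-MEM were exposed to compounds in concentration-response for 18-24 h at 37 deg C. Viability was read by CellTiter-Fluor fluorescence (Ex 405/Em 525) after 30 min, before the luciferase read.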
# TGFb confirm: qHTS for Inhibitors of TGF-b: Confirmation of Cherry Picks | shares compounds with TGFb SMAD3 inh | HepG2 CAGA-GFP TGF-b reporter, GFP fluorescence, 18 h; cells stimulated with TGF-beta, 500 pg/mL | Potency, µM (doses to about 46.1 µM), hits mostly inhibitors | 1,600 tested, 63% active | AID 720534, 2013; note: nearly all actives have a fitted effect of over 65% in size
# HepG2 tox-2: qHTS for Inhibitors of TGF-b: Cytotox Counterscreen for Cherry Picks; 1,600 tested, 27% active; Potency, µM (series often up to 46.1 µM), most hits filed as inhibitors; AID 720535, 2013; shares compounds with TGFb SMAD3 inh; HepG2 CAGA-GFP viability, ATP luminescence, 18 h; cells stimulated with TGF-beta, 500 pg/mL; note: nearly all actives have a fitted effect of over 70% in size
# CCL64 TGFb inh: qHTS for Inhibitors of TGF-b: CCL64 Cells Orthogonal Assay for Cherry Picks. Potency, µM (doses to about 46.1 µM), most hits filed as inhibitors. 1,600 tested, 41% active. AID 720536, 2013. shares compounds with TGFb SMAD3 inh. CCL64 CAGA-GFP reporter, TGF-b stimulated, GFP fluorescence, 18 h; note: nearly all actives have a fitted effect of over 65% in size
# TGFb COP inh: qHTS for Inhibitors of TGF-b: Hit Validation in HepG2 Cells using COP promoter; Potency, µM (doses to about 46.1 µM), actives largely listed as inhibitors; HepG2 COP-GFP TGF-b reporter, GFP fluorescence, 18 h; cells stimulated by added recombinant TGF-beta; shares compounds with TGFb SMAD3 inh; 1,600 tested, 3% active; note: nearly all actives have a fitted effect of over 70% in size
# Hits are given with their value; 0 = inactive; ? = inconclusive; - = no result shown. Calls come from the whole dose curve; as a rule, active = well fitted curve in the direction sought with a large enough effect; inconclusive = small, poorly fitted or top-dose-only effect, or another doubt; inactive = no such curve, though single readings can be large; an effect the other way counts as inactive or inconclusive.
SMILES,TGFb SMAD3 inh,ATXN2 expr inh,ATXN viability,Nrf2 inh,HepG2 tox-1,A549 tox,TGFb confirm,HepG2 tox-2,CCL64 TGFb inh,TGFb COP inh
O=C(N=Nc1c(O)[nH]c2ccc(Br)cc12)c1ccccc1-n1cccc1,?,?,-,?,0,?,7.31µM,?,18.4µM,0
Cc1nc(N2CCC(C)CC2)c2c(C)c(C(=O)Nc3cccc(C(F)(F)F)c3)sc2n1,0,-,0,?,0,?,-,-,-,-
CN(C)CCNC(=O)c1cccc2[nH]c(-c3ccncc3)nc12,10µM,?,?,?,0,?,16µM,21µM,13µM,0
Cc1cc(C)c2c(=O)cc(C(=O)Nc3sc4c(c3C#N)CCCC4)oc2c1,0,0,0,?,0,0,-,-,-,-
CC1(C)CC(NNCCC#N)=CC(=[N+]2CCCC2)C1,0,0,0,0,0,0,-,-,-,-
Cc1cnc(NC(=O)c2cccs2)s1,0,0,0,?,0,0,-,-,-,-
Nc1nc(Nc2ccccc2)sc1C(=O)c1ccccc1,5.6µM,0,0,0,0,0,3.7µM,3.7µM,21µM,0
Cn1c(CN2CCCC2)nc2cc(NC(=O)c3ccc(Cl)cc3)ccc21,0,0,0,?,0,0,-,-,-,-
COc1ccc(C[C@H](N)C(=O)N[C@H]2[C@@H](O)[C@H](n3cnc4c(N(C)C)ncnc43)O[C@@H]2CO)cc1,3.2µM,0.4µM,0.71µM,1.5µM,0,1.5µM,5.2µM,2.1µM,2.9µM,?
CN(C)c1ncnc2c1ncn2C1OC(CO)C(O)C1O (stereo not given),0.63µM,0,?,?,0,0,0.65µM,5.8µM,?,0
Cc1ccc(S(=O)(=O)Nc2cccc3cccnc23)c([N+](=O)[O-])c1,4.5µM,10µM,?,10µM,0,?,0,?,?,0
CCCCCCN1C[C@@H](O)[C@H](n2cc(-c3ccc(F)cc3)nn2)C[C@@H]1c1ccccc1,?,0,0,-,0,-,-,-,-,-
CN(c1ccc(F)cc1)S(=O)(=O)N1CCCC(C(=O)NCCc2ccccc2)C1 (stereo not given),?,-,-,0,0,0,-,-,-,-
CN1CCN(Cc2cc(COCc3ccccc3)c3cccnc3c2O)CC1,4.5µM,4µM,?,?,0,0,0,?,7.3µM,0
CC(=O)N1CCC2(CC1)OC(=O)C(C)=C2C(=O)NCc1cccc(Cl)c1,0,0,0,-,0,0,-,-,-,-
